From PubChem BioAssay (NCATS) come the findings set out here.

Inconclusive results are not listed. Unmarked numbers belong to inactive results. Active and inactive are the calls of the source. The call rests on the fitted dose curve; in most records, active means well fitted curve in the direction sought with a large enough effect in the repeat runs; inconclusive means weak or mixed curves; inactive means no such curve, though single readings can be large; an effect the other way counts as inactive or inconclusive.

The nature of one assay: qHTS assay for small molecule agonists of the antioxidant response element (ARE) signaling pathway measured by Nrf2-dependant transcriptional activity (AID 720636).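 Further: HepG2 cells with an ARE-driven luciferase reporter; % of control where 0% means no effect.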 As to conditions: ARE-luc HepG2, Nrf2 luciferase reporter, 16 h; series mostly up to 92.4 µM. The essentials:
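In HepG2 cells engineered with an Nrf2-responsive luciferase gene, ARE induction was quantified as luminescence after 16 hr compound treatment at 37 C.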
Background: Quantitative high-throughput screening tests each substance at several concentrations.
On to `CC[C@@H]1Cc2cc(O)ccc2C2=C1c1ccc(O)cc1C[C@H]2CC`, for which the compound was classed as inactive.
Turning to `CCCc1c(OCCCOc2ccc(OCC(=O)O)cc2)ccc(C(C)=O)c1O`, the result was inactive.
As to `C/C(=C\c1ccc(C(=O)O)cc1)c1ccc2c(c1)C(C)(C)CCC2(C)C`, the call was inactive.
Turning to `CCCc1c(-c2ccc(O)cc2)nn(-c2ccc(O)cc2)c1-c1ccc(O)cc1`, the compound was classed as inactive.

Another assay is described as follows: qHTS assay for small molecule agonists of the antioxidant response element (ARE) signaling pathway measured by Nrf2-dependant transcriptional activity - cell viability counter screen (AID 720653). Further: on the % scale 0 is the no-effect control and ±100 the full control effect. Particulars: ARE-bla HepG2 viability, CellTiter-Glo ATP luminescence, 16 h; hits give low values. The essentials: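 ARE-bla HepG2 cells (2,000/well) rested 5 hrs at 37C/5% CO2, then exposed to compounds in DMSO for 16 hrs. Viability was read in the same wells as intracellular ATP by luminescence, 30 min at room temperature after reagent addition.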
For `CC[C@@H]1Cc2cc(O)ccc2C2=C1c1ccc(O)cc1C[C@H]2CC`, the max response is -25.6%.
Still for that read-out and setting: under `CCCc1c(OCCCOc2ccc(OCC(=O)O)cc2)ccc(C(C)=O)c1O` stands 7.96%.
As for `CC1=C(/C=C/C(C)=C/C=C/C(C)=C\C(=O)O)C(C)(C)CCC1`, the max response was 3.98%.
Regarding `C/C(=C\c1ccc(C(=O)O)cc1)c1ccc2c(c1)C(C)(C)CCC2(C)C`, the max response was -1.94%.
On the same count and under the same terms, under `CCCc1c(-c2ccc(O)cc2)nn(-c2ccc(O)cc2)c1-c1ccc(O)cc1` stands -5.61%.
